Assay results as given in PubChem BioAssay AID2069 (Sanford-Burnham Center for Chemical Genomics, 2009).
Hit rate of the full screen: of about 1,200 compounds, about 210 (18%) were called active. A selection follows. Unmarked numbers belong to inactive results. Rule as the data show it: active = inhibition above about 30%; inactive = the rest.

Test: fluorescence readout artefact check – biochemical, HTRF, uHTS, artefact control for SUMOylation inhibitor project, confirmation (AID 2069)
Details: HTRF interference counterscreen, at 35 µM, stronger effect = higher value

| Compound | inhibition |
| --- | --- |
| CC(=O)Oc1ccc2cc(-c3nc4ccccc4n3C)c(=O)oc2c1 | 38.6% (active) |
| COc1cccc(C(=O)Nc2cccc(C(=O)NC3=NN(c4c(Cl)cc(Cl)cc4Cl)C(=O)C3)c2)c1 | -11.8% |
| C[n+]1cccc2ccc3c(c21)OC(N)=C(C#N)C3c1ccccc1 (stereo not drawn) | -12.1% |
| CCOc1ccc(NC(=O)c2ccc(NC(=O)c3ccc(CN4CCOCC4)cc3)cc2)cc1 | 5.55% |
| Cc1cc(=O)[nH]c(-n2[nH]c(C)cc2=O)n1 | -1.85% |
| Brc1ccc(C2Nc3cccc4cccc(c34)N2)o1 | -8.65% |
| Cc1cccc(NC(=O)/C(C#N)=C/c2cn(CC(=O)NCc3ccco3)c3ccccc23)c1C | 13.7% |
| CCN(CC)CCNS(=O)(=O)c1ccc2c3c(cccc13)C(=O)N2 | 47.2% (active) |
| NC(=O)CC(NC(=O)Cc1cccc2ccccc12)c1ccc(NC2CCCCCC2)c([N+](=O)[O-])c1 (stereo not drawn) | 6.15% |
| CCOC(=O)C1CC(=O)c2cc(OC)c(OC)cc2C1 (stereo not drawn) | -1.1% |
| Oc1ccc(NCc2ccccc2OCc2ccccc2F)cc1 | -9.2% |
| COc1ccc2nc3cccc(OC)c3nc2c1 | 11.7% |
| N#Cc1c(NC(=O)CSc2ncnc3sccc23)oc(-c2ccco2)c1-c1ccco1 | 7.1% |
| Cc1[nH][nH]c(=O)c1C(c1c(C)[nH][nH]c1=O)c1cn(C)c2ccccc12 | -22.4% |
| CCOC(=O)c1c(C)oc2c1c(C=NCCO)c(O)c1ccccc12 | 5.4% |
| S=c1[nH]nc(-c2cc(-c3ccco3)[nH]n2)n1-c1cccc2ccccc12 | -16.1% |
| Oc1ccc(C=Nc2cccc3ccccc23)c(O)c1 | 0.55% |
| CCOC(=O)N1CCc2c(sc3c2c(=O)n(Cc2ccccc2)c(=O)n3CC(=O)NCCOC)C1 | -6.7% |
| O=C(CSc1nnc(SCc2ccc(Cl)cc2)s1)N/N=C/c1c[nH]c2ccccc12 | 9.75% |
| CNS(=O)(=O)c1ccc2nc(NC(=O)/C=C/c3ccco3)sc2c1 | 25.6% |

| Compound | inhibition |
| --- | --- |
| CN(C)c1cccc(C(=O)OCc2cc(=O)oc3cc(O)ccc23)c1 | 3.4% |
| CCOc1cc(NC(=S)NCc2ccco2)c(OCC)cc1NC(=O)CC | -7.1% |
| Cc1ccc(Cn2cccc(NS(C)(=O)=O)c2=O)cc1 | -3.15% |
| Cc1n[nH]c(=S)n(NC(=O)/C=C/C(=O)Nn2c(=S)[nH]nc(C)c2=O)c1=O | 51.5% (active) |
| O=C(Nc1nnc(-c2ccccc2SCc2ccccc2F)s1)Nc1ccccc1F | 0.75% |
| O=C(O)CSc1cc(C(=O)c2cc(F)ccc2O)cn2c(=O)c3c(-c4ccccc4)csc3nc12 | 28.9% |
| Cn1c2ccc(Cl)cc2c2nc3ccccc3nc21 | 21.9% |
| CCc1ccc(OCC(=O)N/N=C2\CC(=O)c3ccccc32)cc1 | -2.45% |
| COc1ccc(C(=O)Nc2ccc(-c3nnn(CC(=O)NCc4ccco4)n3)cc2)cc1 | 26.7% |
| Nc1nc(-c2ccco2)c(-c2ccco2)s1 | -13.2% |
| O=C(CSc1ccc(Br)c2cccc(Cl)c12)Nc1ccc(S(=O)(=O)Nc2nccs2)cc1 | -50.4% |
| CCC(NC(=O)Cc1c(C)c2c(cc(C)c3c(C)c(C)oc32)oc1=O)C(=O)O (stereo not drawn) | 51.6% (active) |
| CCOc1cc(CNc2cccc3ccccc23)cc(Br)c1OCC(=O)NC(C)(C)C | 12.7% |
| Cc1ccc(NC(=O)Cn2c(O)c(N=NC(=O)c3cc4ccccc4cc3O)c3ccccc32)cc1 | 8.55% |
| N#Cc1cnn2c(-c3ccccc3)ccnc12 | 36.5% (active) |
| CC1=NN(c2ccc(Cl)cc2)C(=O)C1C(c1ccccc1O)c1c(C)[nH]n(-c2ccc(Cl)cc2)c1=O (stereo not drawn) | -12.7% |
| CC1=NN(c2ccccc2)C(=O)C1 | 7.95% |
| CC(=O)c1sc2nc(CSc3nnnn3-c3ccccc3)[nH]c(=O)c2c1C | 0.9% |
| C=CCOc1c(Cl)cc(CNc2ccc3[nH]c(=O)[nH]c3c2)cc1OC | -12.6% |
| CN(C)C=Nc1ccc2nn(-c3ccccc3)nc2c1 | 58.8% (active) |

| Compound | inhibition |
| --- | --- |
| CC(C)N(C(=O)Nc1ccc2nccnc2c1)C(C)C | 31.1% (active) |
| COc1ccc(CCn2c(N)c(C(=O)NCc3ccco3)c3nc4ccccc4nc32)cc1OC | 1.65% |
| O=C1C(=O)c2ccccc2C(O)=C1CCCCl | -11.4% |
| Nc1c(C(=O)N/N=C/c2cccnc2)oc2nc(-c3ccco3)cc(-c3ccco3)c12 | 20% |
| O=C(O)CSc1cc(C(=O)c2ccccc2O)cn2c(=O)c3c(-c4ccccc4)csc3nc12 | 7.6% |
| O=c1[nH]c(Nc2ccc(F)cc2)cc2ccccc12 | 29.8% |
| CCc1cccc(NC(=S)Nc2cccc3ccccc23)c1 | 2.95% |
| COc1c(C)oc2cc(O)ccc2c1=O | 41% (active) |
| Nc1ccc2nc(-c3ccccc3)sc2c1 | 66% (active) |
| O=C1NC(=Nc2ccc3ccccc3c2)S/C1=C/c1ccco1 | 9.5% |
| O=C1C(C2=NC(c3ccccn3)C3C(=O)N(c4ccc(Cl)cc4Cl)C(=O)C23)=C(O)c2ccccc21 (stereo not drawn) | 2.95% |
| CCOCCCN1CN(Cc2ccco2)CNC1=S | 39.1% (active) |
| COc1cccc(Cn2cccc(NC(=O)Nc3ccccc3C)c2=O)c1 | 0% |
| O=C(CNc1cccc2ccccc12)c1ccc([N+](=O)[O-])cc1 | -2.7% |
| CCOC(=O)C1CCN(C2=C(NS(=O)(=O)c3ccc(Br)cc3)C(=O)c3ccccc3C2=O)CC1 | -7.95% |
| COc1cc2cc(NC(C)=O)cc(NCc3ccccc3)c2cc1OC | -19.9% |
| O=C(Nc1ccccc1F)Nc1cc(S(=O)(=O)N2CCOCC2)ccc1N1CCCC1 | 6.3% |
| CCC(NC(=O)Nc1ccc(O)cc1)(C(F)(F)F)C(F)(F)F | -9.2% |
